From PubChem
The list is not random: actives were taken first. Their share in the collection is about 2.8%.
SNCA expr inh: inhibitors of alpha-synuclein (SNCA) gene expression | HEK-293 SNCA-luciferase knock-in, luminescence, 24 h | Potency, µM (series often up to 57.2 µM), for the others: at the highest dose activity change, negative = inhibition, hits mostly inhibitors | 0.17% of 140,000 active;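 also: potency is read from the fitted curve at half-maximal effect; plate controls were DMSO cells for no effect and cell-free wells for full effect; nearly all actives have a fitted effect of over 45% in size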
KDM5B inh: KDM5B demethylase inhibition. 2.6% of 220,000 active. Potency, µM (doses to about 57.7 µM), hits mostly inhibitors. KDM5B demethylase, FDH-coupled NADH fluorescence (FDH is formaldehyde dehydrogenase). Q9UGL1; also: potency is read from the fitted curve at half-maximal effect; 0% is about no effect; nearly all actives have a fitted effect of over 70% in size
Target sequence (Q9UGL1 whole entry, looked up): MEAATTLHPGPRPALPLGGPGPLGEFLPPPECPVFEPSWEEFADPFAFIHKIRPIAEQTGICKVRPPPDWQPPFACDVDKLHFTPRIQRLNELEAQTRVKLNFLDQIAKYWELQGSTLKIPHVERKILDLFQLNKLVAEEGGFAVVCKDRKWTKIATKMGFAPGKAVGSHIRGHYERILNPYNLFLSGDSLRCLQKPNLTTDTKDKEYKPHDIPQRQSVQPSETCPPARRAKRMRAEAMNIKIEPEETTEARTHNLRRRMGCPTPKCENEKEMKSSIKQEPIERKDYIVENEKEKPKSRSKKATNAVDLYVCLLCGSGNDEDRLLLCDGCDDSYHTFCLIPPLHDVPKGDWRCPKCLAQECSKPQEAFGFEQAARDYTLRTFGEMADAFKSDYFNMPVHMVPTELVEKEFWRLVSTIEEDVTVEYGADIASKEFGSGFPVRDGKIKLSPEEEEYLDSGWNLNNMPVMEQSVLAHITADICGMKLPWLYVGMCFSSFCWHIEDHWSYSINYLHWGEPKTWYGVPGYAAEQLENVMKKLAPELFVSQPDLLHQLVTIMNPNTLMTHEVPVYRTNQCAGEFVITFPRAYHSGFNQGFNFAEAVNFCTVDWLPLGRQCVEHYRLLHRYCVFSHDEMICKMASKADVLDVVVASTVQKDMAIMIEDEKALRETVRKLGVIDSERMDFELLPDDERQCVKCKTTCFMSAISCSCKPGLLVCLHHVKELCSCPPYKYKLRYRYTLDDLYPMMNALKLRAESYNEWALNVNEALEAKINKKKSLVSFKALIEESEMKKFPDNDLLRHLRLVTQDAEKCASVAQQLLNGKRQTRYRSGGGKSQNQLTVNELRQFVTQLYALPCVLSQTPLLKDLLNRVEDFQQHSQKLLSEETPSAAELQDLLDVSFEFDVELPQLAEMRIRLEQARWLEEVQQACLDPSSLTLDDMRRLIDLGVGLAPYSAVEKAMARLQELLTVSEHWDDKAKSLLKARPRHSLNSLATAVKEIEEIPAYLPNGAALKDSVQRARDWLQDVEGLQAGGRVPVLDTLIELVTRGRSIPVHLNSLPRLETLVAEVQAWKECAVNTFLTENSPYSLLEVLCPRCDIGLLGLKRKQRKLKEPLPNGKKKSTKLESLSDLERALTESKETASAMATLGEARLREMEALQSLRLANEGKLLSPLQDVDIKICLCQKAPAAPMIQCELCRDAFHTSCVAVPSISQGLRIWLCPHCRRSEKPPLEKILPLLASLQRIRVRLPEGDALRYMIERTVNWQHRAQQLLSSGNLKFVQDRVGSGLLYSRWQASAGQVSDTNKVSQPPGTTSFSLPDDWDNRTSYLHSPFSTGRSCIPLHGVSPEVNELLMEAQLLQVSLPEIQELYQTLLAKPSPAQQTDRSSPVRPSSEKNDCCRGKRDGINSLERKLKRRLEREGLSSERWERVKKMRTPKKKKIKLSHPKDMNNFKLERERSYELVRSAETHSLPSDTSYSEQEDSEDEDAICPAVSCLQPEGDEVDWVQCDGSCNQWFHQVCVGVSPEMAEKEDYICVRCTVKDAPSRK
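Coupled FDH/NAD⁺ fluorescence readout. KDM5BΔAP 200 nM final; compound titration, 10 min RT preincubation; substrate mix 12.5 µM H3K4me3, 25 µM 2-OG, 50 µM Fe(II), 100 µM ascorbate, 0.25 mM NAD⁺, 0.25 U/mL FDH; ΔRFU over 30 min.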
HEK293 viab: cell viability loss counter-screen; HEK-293-SNCA-luc viability, GF-AFC fluorescence, 24 h; Potency, µM (highest dose often 57.1 µM), for the others: top-dose activity change, negative = cytotoxicity, hits mostly cytotoxic; 0.12% of 150,000 active;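 also: potency is read from the fitted curve at half-maximal effect; 0% = DMSO-treated cells and -100% = medium-only wells without cells; nearly all actives have a fitted effect of over 30% in size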
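HEK-293-SNCA-luc cells (1500/well) plated 24 h, then exposed 24 h to a dilution series; GF-AFC added 30 min at 37C, fluorescence 405/540 nm; normalised to medium-only and DMSO wells, Hill fit.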
IP6K1 inh: IP6K1 kinase inhibition; Q92551; IP6K1 kinase, ADP-Glo luminescence, 2 h; hits give low values; activity change, % (series mostly up to about 58 µM); 0.81% of 140,000 active; AID 1645851; in the data active = activity change below about -25%; also: % is scaled to controls: 0 for no effect and ±100 for the full control effect
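ADP-Glo luminescence measures ADP made by human IP6K1 during a 2 h RT reaction with ATP/IP6 (mix at 1.3 mM/130 uM); top library doses 57.5 and 19.1 uM final.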
An asterisk follows results filed as active; [ ] = dose if it differs, or a comment. Unless noted, calls follow the shape of the dose curve; as a rule, active = well fitted curve in the direction sought with a large enough effect; inconclusive = small, poorly fitted or top-dose-only effect, or another doubt; inactive = no such curve, though single readings can be large; an effect the other way counts as inactive or inconclusive.

How did O=C(c1cccc2c1CCN2C(=O)Nc1ccccc1)N1CCN(c2ccccc2)CC1 do in these assays?
SNCA expr inh: 54%; KDM5B inh: inactive; HEK293 viab: -28%; IP6K1 inh: -3

How did CC(C)NC(=O)NC1CC2(CCN(C(=O)Cc3cnc[nH]3)CC2)c2ccccc21 (configuration not stated) do in these assays?
SNCA expr inh: -1%; KDM5B inh: inactive; HEK293 viab: 1%; IP6K1 inh: 17

What do the screens show for `COc1ccc(-n2cc(CN3CCC(CO)CC3)c(-c3cccc(F)c3)n2)cc1`?
SNCA expr inh: 1%; KDM5B inh: inconclusive; HEK293 viab: -4%; IP6K1 inh: 18

What do the screens show for `N#Cc1ccc(C(=O)NCc2nnc3ccc(-c4ccc(F)cc4)nn23)cc1`?
SNCA expr inh: 12%; KDM5B inh: 28µM*; HEK293 viab: inconclusive; IP6K1 inh: 45

Results for CCc1noc(-c2cccn3c(CNC(=O)c4ccc(Cl)cc4)nnc23)n1 ?
SNCA expr inh: -16%; KDM5B inh: inconclusive; HEK293 viab: -4%; IP6K1 inh: 9

Results for O=S(=O)(c1cccs1)N1CCCC2(C1)Nc1cccnc1NC2=NC1CCCC1 (configuration not stated) ?
SNCA expr inh: -7%; KDM5B inh: 11µM*; HEK293 viab: -21%; IP6K1 inh: 14

How did CC(C)CN1CCN(c2nc3c(c(=O)[nH]c(=O)n3C)n2Cc2ccc(Cl)c(Cl)c2)CC1 do in these assays?
KDM5B inh: inactive

How did COc1ccc(OC)c(NC(=O)Cn2c(-c3cccc(Cl)c3)nc(C)c(CCO)c2=O)c1 do in these assays?
SNCA expr inh: -25%; KDM5B inh: inactive; HEK293 viab: -12%; IP6K1 inh: -5

Results for CCc1nccc(CN2CCC(c3nn(C)c(=O)n3CC)CC2)n1 ?
SNCA expr inh: 10%; KDM5B inh: 16µM*; HEK293 viab: 3%; IP6K1 inh: -2

Results for COCCNC(=O)c1nc(-c2cccnc2)c2ccccn12 ?
SNCA expr inh: -3%[87.6 µM]; KDM5B inh: inactive; HEK293 viab: -7%[87.6 µM]; IP6K1 inh: 18

How did COc1cc(OC)cc(C(=O)N2CCCC3(C2)Nc2cccnc2NC3=NC2CCCC2)c1 (configuration not stated) do in these assays?
SNCA expr inh: 6%; KDM5B inh: 28µM*; HEK293 viab: -12%; IP6K1 inh: 5

What do the screens show for `CC1CCN(CCCNc2nc(-c3ccncc3)nc3ccccc23)CC1`?
KDM5B inh: inactive

How did O=C(NC1CC1)c1ccc2ccnn2c1 do in these assays?
SNCA expr inh: 59%[87.6 µM]; KDM5B inh: 32µM*; HEK293 viab: 12%[87.6 µM]; IP6K1 inh: 1

How did Cc1ccccc1-c1nc2cnccn2c1NCCC(=O)N1CCC(C)CC1 do in these assays?
SNCA expr inh: inconclusive; KDM5B inh: 28µM*; HEK293 viab: 14%; IP6K1 inh: 19

What do the screens show for `CN(Cc1ccc(F)cc1)c1ccc2ncc(Nc3ccncc3)n2n1`?
SNCA expr inh: -22%[87.6 µM]; KDM5B inh: inconclusive; HEK293 viab: -3%[87.6 µM]; IP6K1 inh: -6

What do the screens show for `CC#CC(=O)Nc1ccc2ncnc(Nc3cccc(Br)c3)c2c1`?
HEK293 viab: inconclusive; IP6K1 inh: 2

Results for COc1ccc(-c2ccc(C(=O)N3Cc4[nH]cnc4CC3C(=O)O)o2)cc1 (configuration not stated) ?
SNCA expr inh: 19%; KDM5B inh: 28µM*; HEK293 viab: 9%; IP6K1 inh: -5

How did CC(CCc1ccccc1)NC(=O)c1ccc(Cn2ccn3nc4c(c3c2=O)CCCC4)cc1 (configuration not stated) do in these assays?
SNCA expr inh: -21%; KDM5B inh: 35µM*; HEK293 viab: -2%; IP6K1 inh: 23

How did Cn1ccc2c(C(=O)NCc3cccnc3)nc(-c3ccc(F)cc3)cc21 do in these assays?
SNCA expr inh: 4%[87.6 µM]; KDM5B inh: inactive; HEK293 viab: -6%[87.6 µM]; IP6K1 inh: -2

What do the screens show for `COc1cccc(-c2nc3cnccn3c2NCCC(=O)N2CCN(C(C)C)CC2)c1`?
SNCA expr inh: 2%; KDM5B inh: 28µM*; HEK293 viab: inconclusive; IP6K1 inh: 6

What do the screens show for `COc1ccc(CC(=O)NC2CCN(c3cc(-c4ccc(OC)cc4)[nH]n3)CC2)cc1`?
SNCA expr inh: 40%; KDM5B inh: inactive; HEK293 viab: -1%; IP6K1 inh: -1

Results for Cc1cn2nc(-c3nc(C4CCCN(C(=O)c5ccc(C)s5)C4)no3)cc2c(=O)[nH]1 (configuration not stated) ?
SNCA expr inh: 42%; KDM5B inh: 28µM*; HEK293 viab: -2%; IP6K1 inh: -16

What do the screens show for `COc1ccc(CCNC(=O)c2cc3c(-c4ccccc4F)nn(C)c3s2)c(OC)c1`?
SNCA expr inh: -8%; KDM5B inh: inconclusive; HEK293 viab: -17%; IP6K1 inh: 5

How did COC(=O)c1sc(=S)n(-c2cccc(OC)c2)c1N do in these assays?
KDM5B inh: inactive

How did COC(=O)[C@@H]1Cc2c([nH]c3ccccc23)[C@H]2C[C@@H](NCCNC(C)=O)C[C@@H](c3ccccc3F)N21 do in these assays?
SNCA expr inh: 24%; KDM5B inh: inconclusive; HEK293 viab: 4%; IP6K1 inh: -12

What do the screens show for `CCCS(=O)(=O)NCc1ccc(C(=O)O)cc1`?
KDM5B inh: inactive

What do the screens show for `CN(C)c1ccc(CN2C[C@@H](CN3CCCCC3)[C@@H](CO)C2)cn1`?
SNCA expr inh: 15%; KDM5B inh: 28µM*; HEK293 viab: -4%; IP6K1 inh: 0

Results for CCCOCCNC(=O)c1c(C)noc1-c1cccs1 ?
SNCA expr inh: 11%; KDM5B inh: 25µM*; HEK293 viab: 6%; IP6K1 inh: -9

Results for Cc1cn2nc(C(=O)NCc3ccccn3)cc2c(=O)[nH]1 ?
SNCA expr inh: 26%; KDM5B inh: inconclusive; HEK293 viab: 3%; IP6K1 inh: -11

How did CCOCC1(C)COc2ccc(C(=O)N(C)Cc3ccccc3)cc2N1 (configuration not stated) do in these assays?
SNCA expr inh: inconclusive; KDM5B inh: inactive; HEK293 viab: inconclusive; IP6K1 inh: 11

What do the screens show for `Cc1cccc(C(=O)NC(Nc2ccc(I)cc2)C(Cl)(Cl)Cl)c1` (configuration not stated)?
KDM5B inh: inactive

Results for CCc1noc(-c2cccn3c(CNC(=O)Cc4ccc(Cl)cc4)nnc23)n1 ?
SNCA expr inh: 7%; KDM5B inh: 25µM*; HEK293 viab: -6%; IP6K1 inh: -2

Results for COc1ccccc1CN(C)CC(O)COc1ccc(-c2ccccc2)cc1 (configuration not stated) ?
KDM5B inh: inactive
